# From PubChem BioAssay
# Tb PFK inh: inhibitors of T. brucei phosphofructokinase. 0.17% of 330,000 active. T. brucei PFK, ADP-Glo luminescence. O15648. Potency, µM (top dose mostly 57.5 µM), for inactives: at the highest dose activity, negative = inhibition, usual class: inhibitors;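 note: 0% = uninhibited 1x PFK enzyme wells and -100% = no-enzyme wells; nearly all actives have a fitted effect of over 60% in size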
#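 Compounds were pin-transferred as a titration series up to 57 uM into substrate buffer (0.5 mM F6P, 0.1 mM ATP, pH 8.0), then 1.25 nM PFK was added and reactions ran 45 min before ADP-Glo detection.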
# VDR inh: vitamin D3 receptor (human) inhibition; P11473; VDR-SRC2-3 peptide fluorescence polarization, 2 h; Potency, µM, for the others: max response, negative = inhibition, most hits filed as inhibitors; 0.93% of 400,000 active; note: % is set by controls: 0 for no effect and ±100 for the full control effect
# Target sequence (P11473 whole entry, looked up): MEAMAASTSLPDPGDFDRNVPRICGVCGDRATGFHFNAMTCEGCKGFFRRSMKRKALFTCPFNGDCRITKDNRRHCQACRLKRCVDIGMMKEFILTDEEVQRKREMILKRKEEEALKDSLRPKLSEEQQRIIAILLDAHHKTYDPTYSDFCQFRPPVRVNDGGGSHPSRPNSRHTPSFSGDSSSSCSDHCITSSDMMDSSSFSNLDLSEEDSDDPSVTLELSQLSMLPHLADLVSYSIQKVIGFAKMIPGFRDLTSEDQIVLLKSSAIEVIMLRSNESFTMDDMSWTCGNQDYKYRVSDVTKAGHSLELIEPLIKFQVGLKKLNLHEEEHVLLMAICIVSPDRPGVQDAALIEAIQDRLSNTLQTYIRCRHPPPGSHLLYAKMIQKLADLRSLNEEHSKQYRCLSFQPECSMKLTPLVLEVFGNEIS
#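 Two reagent solutions held at 4 deg C in the dark were dispensed, compounds pinned at 23 nl, and the mixture incubated 2 h at room temperature. Read-out: fluorescence polarization of VDR–SRC2-3 peptide binding.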
# BRCA1 expr up: activators of BRCA1 expression; AID 624202; 1.1% of 380,000 active; Potency, µM (doses to about 46.1 µM), for the others: top-dose activation, actives largely listed as activators; MCF7-BRCA1-FFLuc reporter, luminescence, 48 h; response scale: scaled: vehicle 0%, 10 µM genistein 100%; note: nearly all actives have a fitted effect of over 80% in size
#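 48 h compound treatment of MCF7-BRCA1-FFLuc cells (phenol-red free MEM, 37 °C), then 15 min with luciferase substrate and luminescence imaging.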
# PLK1 PBD inh: inhibitors of human PLK1 polo-box domain binding. AID 720504. Potency, µM, for inactives: max response, negative = inhibition, hits mostly inhibitors. P53350. Plk1 PBD binding of FITC phosphopeptide, fluorescence polarization. 2.8% of 360,000 active; note: series mostly up to about 57 µM; % is set by controls: 0 for no effect and ±100 for the full control effect; nearly all actives have a fitted effect of over 65% in size
# Numbers without * were called inactive; ? = inconclusive; . = not tested or not shown; [ ] = remark or other dose. The list is not random: actives were taken first. Their share in the collection is about 3.9%. Calls come from the whole dose curve; as a rule, active = well fitted curve in the direction sought with a large enough effect; inconclusive = small, poorly fitted or top-dose-only effect, or another doubt; inactive = no such curve, though single readings can be large; an effect the other way counts as inactive or inconclusive. Potency is the fitted concentration of half-maximal effect.
SMILES,Tb PFK inh,VDR inh,BRCA1 expr up,PLK1 PBD inh
Cc1ccccc1C(=O)Nc1nnc(S(=O)(=O)N(C)Cc2ccc(Cl)cc2)s1,.,2%,.,.
COc1ccc(-n2c(Cc3ccccc3)nnc2SCc2ccc([N+](=O)[O-])cc2)cc1,0%,-10%,-32%,27µM*
O=C(c1ccc([N+](=O)[O-])cc1)N1CCN(c2ncc(Br)cn2)CC1,-16%,?,-9%,27µM*
Cc1c(NC(=O)C(C)OC(=O)/C=C/c2ccco2)c(=O)n(-c2ccccc2)n1C (centres undefined),-20%,?,-24%,27µM*
CCC(CC)c1nnc(NC(=O)c2ccco2)s1,-6%,2%,67%,21µM*
CN(C)c1cc(N2CCOCC2)nc(C#N)n1,.,.,0%,.
CC1(C)Cc2c(c(-c3ccco3)nc3sc4c(NCC5CCCO5)ncnc4c23)CO1 (centres undefined),-4%,89µM*,-40%,?
Cc1ccc2nc(CN3CCN(C(=O)Nc4ccc(C)c(F)c4)CC3)oc2c1,.,10%,5%,.
CCC(=O)N1CCc2cc(Br)cc(S(=O)(=O)CCC(=O)Nc3ccc(C)c(C)c3)c21,.,3%,.,.
COc1cccc(/C=C/C(=O)OCC(=O)c2ccccc2)c1OC,7%,-3%,11µM*,-6%
COc1ccc(NCc2ccccc2-c2nnc(-c3ccccc3)o2)cc1Cl,.,7%,.,.
COC(=O)c1nnc(N[C@@H](Cc2c[nH]c3ccccc23)C(=O)OC)nc1C(=O)OC,.,0%,.,.
CSc1ccc(C(=S)N2CCN(C(c3ccccc3)c3ccccc3)CC2)cc1,-26%,?,5%[1.84 µM],13µM*
O=C(CSc1nnc2c(n1)[nH]c1ccccc12)NCc1ccco1,-5%,-4%,-25%,30µM*
CN1CCN(c2nc(-c3cc4ccccc4o3)cs2)CC1,-2%,-7%,54%,0%
COc1ccc(NC(=O)c2cccc(N3C(=O)C4C5C=CC(C5)C4C3=O)c2)c(OC)c1 (centres undefined),2%,-4%,23%,-5%
CC[C@]12c3[nH]c4cc(-c5ccco5)ccc4c3CCN1C(=O)[C@@H](CC(=O)NCCCOC)C[C@@H]2C(=O)N1CCN(C(=O)c2ccco2)CC1,-1%,?,0%,21µM*
Cn1c(=O)c(-c2ccccc2)nc2cnc(N3CCOCC3)nc21,.,-4%,.,.
COc1cccc(N/N=C/c2cccc(Br)c2O)c1,-1%,-8%,5%,-10%
O=C(Nc1ccccc1)C1=C(c2ccccc2)S(=O)(=O)CCS1(=O)=O,?,22µM*,-60%,5.3µM*
Nc1ccc(N2CCCCC2)c(S(=O)(=O)Nc2ccccc2Cl)c1,-9%,-14%,-22%,27µM*
CC1(C)Cc2ccccc2C(Nn2cnnc2)=N1,-1%,-11%,0%,-2%
O=C(C[n+]1ccccc1)c1ccc(NC(=O)c2ccccc2)cc1,2%,-2%,9%,-14%
O=C(C[C@@H]1CC[C@@H]2[C@H](COC[C@H](O)CN2S(=O)(=O)c2ccccc2)O1)Nc1ccccc1,.,.,.,2%
S=C(NCc1ccccn1)Nc1ccccc1Cl,1%,-34%,50%,-20%
SMILES,Tb PFK inh,VDR inh,BRCA1 expr up,PLK1 PBD inh
Cc1ccc2c(c1)Cc1c(nc(-c3ccc(F)cc3)nc1SCC(=O)N1CCCCC1)O2,.,-12%,.,.
Cc1csc(NC(=O)c2ccncc2)n1,0%,-5%,-20%,-9%
Cc1ccc(CNC(=O)CCCC(=O)Nc2cc(C)on2)cc1,-2%,?,-10%,15µM*
Cc1nc(C)c(C(=O)Nc2nc3c(C)cccc3s2)o1,3%,5%,-34%,24µM*
c1ccc(CNc2ccnc(-c3ccc4c(c3)OCO4)n2)cc1,.,-8%,.,.
NC(=O)c1ccccc1NC(=O)CCc1ccccc1,3%,0%,11µM*,-10%
CCN(CC)S(=O)(=O)c1ccc(Cl)c(NC(=O)c2ccccc2C)c1,-2%,-19%,-10%,21µM*
COc1cc(NS(=O)(=O)c2ccc(NC(=S)NC(=O)c3sc4cc(F)ccc4c3Cl)cc2)nc(OC)n1,1%,?,35%,27µM*
COc1ccc(O)c(C(c2c(C)[nH][nH]c2=O)c2c(C)[nH][nH]c2=O)c1,3%,-4%,-2%,7.5µM*
Cc1cccc(-n2ncc3c(=O)[nH]c(SCC(=O)NCCC4=CCCCC4)nc32)c1,0%,48%,-3%,8%
CC(=O)c1ccc(N2CCN(C(=O)C3CCCN(S(=O)(=O)c4c(C)[nH]c(=O)[nH]c4=O)C3)CC2)cc1 (centres undefined),2%,?,0%,15µM*
Cc1ccc(S(=O)(=O)Nc2cccc(-c3ccc4nncn4n3)c2)cc1,1%,-13%,-85%,-10%
C[C@@]1(C(=O)O)NCCc2cc(O)c(O)cc21,.,-12%,.,.
N#CCOc1ccc2oc(-c3ccco3)cc(=O)c2c1,-1%,.,.,.
O=[N+]([O-])c1ccc(CNc2cccc(Cl)c2)s1,7.6µM*,-5%,-41%,-17%
CCN1C(=O)[C@H]2[C@@H](c3ccc(C)cc3)N3C(=O)N(c4ccc(OC)cc4)C(=O)[C@@]3(C)[C@H]2C1=O,-2%,-20%,4%,21µM*
COc1cc(OC)cc(C(=O)NCC(=O)OCC(=O)N2CCc3ccccc32)c1,3%,?,-3%,27µM*
CCOC(=O)c1c(N)sc(C(=O)Nc2ccccc2)c1C,-3%,?,?,21µM*
O=C(Cc1ccc(Cl)cc1)Nc1nnc2n1CCS2,.,0%,17%,.
Cc1ccc(NC(=S)N/C(=N/S(=O)(=O)c2ccccc2)c2ccccc2)cc1,1%,-5%,13µM*,24µM*
COc1cc2oc3ccc(C#Cc4ccccn4)cc3c(=O)c2cc1OC,.,0%,43%,-14%
O=C1C=CC(=O)C(CNc2ccc(C(=O)OCc3ccccc3)cc2)=C1,.,?,-80%,13µM*
CN(C)c1cccc2c(S(=O)(=O)Nc3ccccn3)cccc12,0%,4%,-9%,-2%
O=C(/C=C/c1cccs1)NC1CCS(=O)(=O)C1 (centres undefined),2%,89µM*,-7%,27µM*
COc1cccc(OCCOc2ccc(/C=C3\C(=N)N4N=C(S(C)(=O)=O)SC4=NC3=O)cc2OC)c1,3%,17%,41%,?
SMILES,Tb PFK inh,VDR inh,BRCA1 expr up,PLK1 PBD inh
CC1=CC(=O)C2C(C)(C)CCC[C@@]2(C)[C@@]1(O)CCc1ccoc1 (some centres undefined),.,50µM*,.,.
Cc1cc(C(=O)N/N=C/c2ccc(C)s2)n[nH]1,1%,-7%,7.1µM*,-2%
Cn1c(=O)c2c(ncn2CCOc2ccc(F)cc2)n(C)c1=O,-1%,-5%,-32%,-8%
CC(=O)c1ccc(NC(=S)NC(=O)/C=C/c2ccc(F)cc2)cc1,-3%,2%,17%,-8%
C[C@H](CO)N1C[C@H](C)[C@@H](CN(C)C(=O)NC2CCCCC2)Oc2c(NC(=O)C3CC3)cccc2C1=O,1%,4%,1%,-11%
COc1ccc(CNC(=O)CCn2cccn2)cc1,.,11%,7%,.
N/C(=C\C(=O)c1cc(Cl)ccc1O)C(Cl)(Cl)Cl,1%,?,-51%,6.7µM*
Cc1csc(NC(=O)c2ccccc2)n1,-5%,-18%,3.2µM*,-6%
